The record followed here is PubChem BioAssay AID652145 (The Scripps Research Institute Molecular Screening Center, 2013).

As usually defined, the IC50 is the concentration that inhibits the measured activity by half.

Some of the results follow. A number with no mark means an inactive call. Activity calls are given as the source filed them. The rule behind the calls is not given here. Where only a bound is given, the exact number is not on record here.

The assay can be described thus: GDH-TPI coupling enzyme inhibitors, dose response, artefact control for M. tuberculosis FBA inhibitor project, biochemical, fluorescence, IC50 (AID 652145). The following applies: GDH-TPI coupled enzyme assay, artifact counterscreen. (In general: Counterscreens check selectivity or assay interference.)
As for `O=C(NCc1cccc(Cl)c1)C1=CC=CN2CCS(=O)(=O)N=C12`, the IC50 was 4.94 µM (active). In the case of `CCCNC(=O)c1c(N)n(-c2ccc(S(N)(=O)=O)cc2)c2nc3ccccc3nc12`, the IC50 is 2.08 µM (active). The figure for `CCOc1c2ccc(C(=O)NC3CCCc4ccccc43)cc2nn1CC` (centres undefined) is 1.79 µM (active); for `COc1ccc2oc(=O)c(C(=O)NCc3ccccn3)cc2c1` it is 1.9 µM (active); for `O=C1C(=O)N(c2ccccc2)C(c2ccccc2)C1c1ccccc1` (centres undefined) it is greater than 10 µM. For the compound `Cn1cccc1-c1nc2ccccc2n1C`, the IC50 is 5.56 µM (active). Turning to `CC(=O)N1C(=O)/C(=C2\SC(=S)N(NC(=O)c3ccc(O)cc3)C2=O)c2ccccc21`, the IC50 was greater than 10 µM. `N#Cc1c(N2CCCCC2)nc(N)c2c(N)nc(SCC(=O)O)cc12`: the IC50 is greater than 10 µM. For `CC(=O)N1CCN(C(=O)c2cc(-c3ccc(Cl)s3)nc3ccccc23)CC1`, the IC50 is 2.27 µM (active).
